From PubChem BioAssay
TIM10 inh – growth inhibitors of TIM10 yeast strain; S. cerevisiae TIM10 strain growth, BacTiter-Glo luminescence, 24 h; 330,000 compounds, 1.4% hits; inhibition, % at 10 µM; AID 463195;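 active = inhibition of 40% or more at the single tested concentration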;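 note: wild-type TIM10 isogenic control strain grown at permissive 25 °C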
NALP1 yeast inh – blocks the NALP1 inflammasome reconstituted in yeast. 280,000 compounds, 0.61% hits. S. cerevisiae NALP1/ASC/caspase-1 growth, X-gal OD620, 72 h. inhibition, % at 10 µM; in the data active = inhibition mostly above about 24%, no sharp cut-off; inactive = mostly below about 32%
tim10-1 inh – growth inhibitors of tim10-1 mutant yeast. S. cerevisiae tim10-1 ts strain growth, BacTiter-Glo, 24 h. 330,000 compounds, 2.2% hits. inhibition, % at 20 µM;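 active = inhibition of at least 40%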;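 note: mutant grown at 25 °C; 0% = DMSO wells with yeast and 100% = wells holding no yeast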
tim23-1 inh – inhibits growth of tim23-1 mutant yeast; S. cerevisiae tim23-1 growth, BacTiter-Glo luminescence, 24 h; inhibition, % at 20 µM; 330,000 compounds, 1.3% hits;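 active = growth inhibition of the mutant yeast at or above 50%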;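 note: temperature-sensitive mutant grown at 25 °C; plate controls were DMSO-treated mutant yeast for no effect and medium wells lacking yeast for full effect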
NLRP3 yeast inh – NALP3 inhibition in yeast; Yeast reconstituted NLRP3/ASC/caspase-1, beta-gal luminescence, 24 h; inhibition, % at 10 µM; 330,000 compounds, 0.39% hits;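 active = inhibition of 50% or more; inactive = inhibition below 50%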;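 note: plate controls were induced DMSO wells for no effect and uninduced yeast grown without galactose for full effect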
tim10-1 conf – tim10-1 yeast growth inhibition, confirmed | shares compounds with tim10-1 inh | S. cerevisiae tim10-1 ts strain growth, BacTiter-Glo, 24 h | inhibition, % at 20 µM | 7,400 compounds, 56% hits;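 active = inhibition of yeast growth at or above a set limit in either of two repeat tests at 20 µM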;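 note: tim10-1 mutant grown at permissive 25 °C to find synthetic lethal compounds; 0% = DMSO yeast wells and 100% = medium wells without yeast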
TIM10 conf – confirmation of TIM10 yeast growth inhibitors; shares compounds with TIM10 inh; S. cerevisiae tim10 strain growth, BacTiter-Glo luminescence, 24 h; inhibition, % at 10 µM; 4,600 compounds, 63% hits; AID 463215;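 active = inhibition of yeast growth at or above a set limit in either of two replicates at 10 µM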;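 note: this counterscreen used the strain with wild-type TIM10; 0% = yeast with DMSO and 100% = medium wells lacking yeast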
Starred values were filed as active, the others as inactive; nt = no result shown. Only some compounds are listed: those with a hit (about 4% of all), similar ones and a draw of the others.

SMILES	TIM10 inh	NALP1 yeast inh	tim10-1 inh	tim23-1 inh	NLRP3 yeast inh	tim10-1 conf	TIM10 conf
Oc1ccccc1/C=N/Nc1cccc2cccnc12	50*	-4	41*	38	31	37*	35*
Cc1ccc(C(=O)OCCOc2cccc(Cl)c2)cc1S(=O)(=O)N1CCOCC1	4	nt	36	14	23	nt	nt
O=C(CSc1nnc(-c2ccccc2NC(=O)c2ccccc2)o1)OC1CCCCC1	-6	nt	9	-7	13	nt	nt
COc1ccc(NC(=O)c2ccc([N+](=O)[O-])s2)c([N+](=O)[O-])c1	15	3	6	11	16	nt	nt
CCCCNC(=S)Nc1ccc(SC(F)F)cc1	41*	14	53*	43	3	36*	30*
CC(=O)/C(=N\Nc1ccccc1)Sc1nnc(-c2ccccc2)n1-c1ccccc1	46*	-3	44*	25	19	29	4
COc1ccccc1/C=c1\sc2nc(-c3ccco3)nn2c1=O	32	nt	39	49	18	nt	nt
O=c1c(Cl)c(N/N=C/c2ccc(Cl)cc2)cnn1-c1ccccc1	46*	17	47*	15	28	26	9
CCc1c(C)nc2cc(-c3ccc(OC)c(OC)c3)nn2c1N1CCCC1	42*	23	41*	49	29	-1	21
O=C1/C(=C/c2cccnc2)SC(=S)N1c1ccc(F)cc1	15	31	16	20	24	nt	nt
CC1=C2C(CCS2(=O)=O)CC2(C1)C(=O)OC(C)(C)OC2=O (stereo not given)	-14	-7	19	-8	-2	nt	nt
Clc1ccc(CN2CCc3c([nH]c4ccccc34)C2)cc1Cl	41*	27	75*	42	19	75*	58*
O=C1OC(c2ccccc2)=N/C1=C/c1cccc(OC(=O)c2cccs2)c1	51*	nt	48*	9	23	25	0
CN(C(=O)COC(=O)c1ccccc1C(=O)N(C)c1ccccc1)c1ccccc1	-1	4	24	0	11	nt	nt
O=C(C[n+]1cn(C(F)F)c2ccccc21)c1ccc(OC(F)F)cc1	53*	-9	56*	49	-6	47*	39*
Cc1ccc(NC2=C/C(=N\S(=O)(=O)c3cccs3)c3ccccc3C2=O)c(C)c1	60*	4	74*	36	17	49*	-5
Cc1ccc(S(=O)(=O)N(C)c2ccc(OCC(=O)NCC3(N(C)C)CCCCC3)cc2)cc1	7	nt	7	-14	25	nt	nt
O=C(NCc1ccccc1Cl)c1cc2ccccc2oc1=O	0	14	14	20	15	nt	nt
CC(C)N(C(=O)[C@H]1C[C@H](CC(=O)NCCCn2ccnc2)C(=O)N2CCc3c([nH]c4cc(CCC(=O)N(C)C)ccc34)[C@]12C)C(C)C	-8	nt	8	24	nt	nt	nt
C=CCc1cccc(/C=N/NC(=O)c2ccccc2OC)c1O	57*	12	49*	40	5	31*	38*
O=[N+]([O-])c1nn(-c2ccc3c(c2)OCCO3)n(O)c1=NC1CCCCC1	49*	18	56*	46	16	46*	43*
C=CCn1c(SCc2c(F)cccc2Cl)nnc1-c1ccco1	51*	9	41*	46	9	37*	23
Cc1ccc(S(=O)(=O)N2C[C@@H]3[C@H]4CC[C@H](C4)[C@@H]3[C@@H](C)[C@@H]2c2ccco2)cc1	-3	nt	24	41	nt	nt	nt
N#C/C(=C\c1cccc([N+](=O)[O-])c1)C(=O)Nc1cccnc1	1	6	26	28	-4	nt	nt
O=c1c2cc(F)ccc2sn1-c1ccccc1	47*	nt	45*	38	18	56*	77*
SMILES	TIM10 inh	NALP1 yeast inh	tim10-1 inh	tim23-1 inh	NLRP3 yeast inh	tim10-1 conf	TIM10 conf
CCCn1c(/C=C/c2ccccc2)nc2ccccc21	42*	14	42*	45	44	23	28
O=c1c2ccccc2sn1-c1ccccc1	58*	8	86*	32	30	51*	97*
Fc1ccc(NC(=S)Nc2nccs2)cc1	3	0	14	34	43	nt	nt
COc1cccc(/C=N/Nc2ncnc3scc(-c4ccccc4)c23)c1OC	40*	-11	46*	38	17	43*	31*
COc1cc2nc(Nc3ccc(C)c(Cl)c3)nc(N)c2cc1OC	7	3	37	25	12	nt	nt
Cc1ccc(OCC(=O)Nc2nnc(S(=O)(=O)N3CCC(C)CC3)s2)cc1	2	5	18	18	9	nt	nt
Cc1ccc(NC(=O)Cn2sc3nc(C)cc(C)c3c2=O)c(Cl)c1	81*	-19	86*	15	18	92*	96*
Cc1cccc(NC(=S)N/N=C2/CCCCc3ccccc32)c1	47*	22	51*	46	43	37*	4
CCSc1nnc(NC(=O)c2cccc(OCc3c(C)noc3C)c2)s1	11	20	40	6	7	11	nt
CCOc1ccc(NC(=O)Cc2ccc(S(=O)(=O)N3CCCCC3)cc2)cc1OCC	-2	nt	-2	9	2	nt	nt
Cc1c(OCC(=O)N[C@@H](Cc2c[nH]c3ccccc23)C(=O)O)ccc2c1oc(=O)c1ccccc12	6	-6	6	-2	0	nt	nt
O=C(c1ccco1)N1CCN(c2c([N+](=O)[O-])nn(-c3ccc(Cl)cc3)[n+]2[O-])CC1	11	-2	17	29	3	nt	nt
COc1ccc(Cn2c(-c3ccc(OC)cc3)nc3ccccc32)cc1	17	31	36	41	24	nt	nt
Cc1cc(C(=O)CCl)c(C)n1-c1cccc(S(=O)(=O)N2CCOCC2)c1	46*	-50	48*	38	-44	30*	46*
COc1cccc(-n2nc(C(C)=O)c(C#N)c2-c2ccco2)c1	-14	25	6	0	14	nt	nt
CCOC(=O)N1CCN(S(=O)(=O)c2ccc(C(=O)N(CCN(CC)CC)c3nc4ccc(C)cc4s3)cc2)CC1	40	18	48*	31	8	35*	14
CCOc1cc(NC(=O)c2ccccc2OC)c(OCC)cc1NC(=O)c1ccccc1	0	16	-19	-17	7	nt	nt
CN(C)c1ccc(NC2=C(Cl)C(=O)c3ccccc3C2=O)cc1	68*	19	62*	44	16	63*	60*
CN(CC(=O)Nc1ccc(F)c(F)c1F)C(=O)c1ccc2c(c1)OCCO2	-15	nt	-17	-10	20	nt	nt
O=S(=O)(NCCC1=CCCCC1)c1ccc(F)cc1	5	13	27	32	10	nt	nt
